# Measured values: PubChem BioAssay (NCATS)
# Results filed as inconclusive are left out. A call without a number means that no potency is given here. The source made the active and inactive calls. Calls come from the whole dose curve; as a rule, active = well fitted inhibition curve with a large enough effect; inconclusive = small, poorly fitted or top-dose-only effect; inactive = no such curve, though single readings can be large or run the other way.
# Assay: P-glycoprotein substrates identified in KB-3-1 adenocarcinoma cell line, qHTS therapeutic library screen (AID 1346986); note: nearly all actives have a fitted effect of over 60% in size;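 note: potency is for cytotoxicity meaning loss of cell viability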
# Details: KB-3-1 parental cells viability, CellTiter-Glo, 72 h; series mostly up to 44.5 µM; activity change, negative = cytotoxicity: at the top concentration
# Description: The ATP-binding cassette transporters P-glycoprotein (P-gp) is known to limit brain penetration of many chemotherapy drugs. […] We used the CellTiter-Glo viability assay to test library compounds against the parental KB-3-1 human cervical adenocarcinoma cell line and the colchicine-selected sub-line KB-8-5-11 that over-expresses P-gp. KB-8-5-11 cells were also tested in the presence of a P-gp inhibitor (tariquidar) to assess reversability of transporter-mediated resistance. Of the tested compounds, a total of 90 P-gp substrates were identified including 55 newly identified P-gp substrates. Substrates were confirmed using an orthogonal killing assay against HEK-293 cells transfected with P-gp. As exemplars, we confirmed that AT7159 (cyclin-dependent kinase inhibitor); AT9283, (Janus kinase 2/3 inhibitor); ispinesib (kinesin spindle protein inhibitor); gedatolisib (PKI-587, phosphoinositide 3-kinase/mammalian target of rampamycin inhibitor); GSK-690693 (AKT inhibitor); and KW-2478 (heat shock protein 90 inhibitor) were substrates , and direct ATPase stimulation was assessed. ABCG2 was also found to confer high levels of resistance to AT9283, GSK-690693 and gedatolisib, while ispinesib, AT7519 and KW-2478 were weaker substrates.
# The HeLa derivative cell line, KB-3-1, and its colchicine-selected, P-gp-overexpressing subline, KB-8-5-11 were maintained in DMEM with 10% FCS and Pen/Strep with glutamine at 37 degree C in 5% CO2. For KB-8-5-11 cells, colchicine was added to the medium at a concentration of 100 ng/mL. HEK-293 cells transfected with empty vector (pcDNA) or vector containing human ABCB1 (MDR-19) or ABCG2 (R-5) have been described previously (Robey, Lin, Qiu, Chan & Bates, 2011) and were maintained in EMEM supplemented with 10% FCS, Pen/Strep and glutamine with 2 mg/ml G418 to select for the expression of the transporter. Cultures were confirmed to be free of mycoplasma infection using the MycoAlert Mycoplasma Detection Kit (Lonza, Walkersville, MD). For the screen, assay medium was identical to culture medium except for KB-8-5-11 where colchicine was excluded from the medium.
# All cell lines were plated into 1536-well plates at 500 cells/well in 5 uL media. Compounds were then pinned in dose-response using a 1536-head pin tool (Kalypsis, San Diego, CA) and plates were incubated at 37 degree C in 5% CO2 for an additional 72 h. CellTiter-Glo reagent (Promega) was dispensed into the wells, incubated for 5 min and luminescence was read on a ViewLux instrument (Perkin-Elmer). Cytotoxic compounds were defined as those that yielded a curve class of -1.1, -1.2, -2.1, -2.2, -2.3, or -2.4, a maximum response of >50% and an AC50 of < 10 uM. Cherry-picked hits from screening analysis were tested with both the KB pair of cell lines, and the pcDNA (empty vector control) and MDR-19 (P-gp overexpressing) pair were tested, in the absence and presence of tariquidar.
# Potency is the fitted concentration of half-maximal effect.
Structure (SMILES),outcome,Potency
CC(C)S(=O)(=O)N[C@H]1CCOC[C@@H]1c1ccc(-c2ccc(C#N)s2)cc1,inactive,
C=C(C(=O)O)C1CCC2(C)CCCC(C)(O)C2C1 (stereo not given),inactive,
CNC12CC3C[C@@](C)(C1)C[C@](C)(C3)C2,inactive,
NC(=O)c1csc(C2OC(CO)C(O)C2O)n1 (stereo not given),inactive,
CCOC(=O)C(CCc1ccccc1)NC1CSC(c2cccs2)CN(CC(=O)O)C1=O (stereo not given),inactive,
CC12CCC3c4ccc(O)cc4CCC3C1CC(OC1OC(C(=O)O)C(O)C(O)C1O)C2O (stereo not given),inactive,
C=C(C(=O)O)C1CCC2(C)CCC(O)C(=C)C2C1 (stereo not given),inactive,
COc1ccc(C(O)C(C)OC2OC(CO)C(O)C(O)C2O)cc1 (stereo not given),inactive,
COC(=O)C(C)C1CCC2(C)C(=O)C=CC(C)(O)C2C1O (stereo not given),inactive,
CC(O)(CC(=O)O)CC(=O)OCc1ccc(O[C@@H]2O[C@H](CO)[C@@H](O)[C@H](O)[C@H]2O)cc1 (stereo not given in full),inactive [at 17.4 µM],
CC1CCC23COC(=O)C2=CC(O)CC3C1(C)CCC1=CC(O)OC1=O (stereo not given),inactive,
CC(=O)O[C@]1(C(C)=O)CC[C@H]2[C@@H]3C[C@H](C)C4=CC(=O)C=C[C@]4(C)[C@@]3(F)[C@@H](O)C[C@@]21C,inactive,
C[C@H](N)C(=O)N[C@@H](Cc1ccc(O)cc1)C(=O)N1CCC[C@H]1C(=O)NCC(=O)N[C@@H](CCCCN)C(=O)N[C@@H](Cc1ccccc1)C(N)=O,inactive [at 9.29 µM],
NC(=O)[C@H](O[C@@H]1O[C@H](CO)[C@@H](O)[C@H](O)[C@H]1O)c1ccccc1,inactive,
CCOc1ccc(NC(=S)N2CCC(C(O)(c3ccccc3)c3ccccc3)CC2)cc1,inactive,
CCOCc1cc(OC)c(-c2ccc(C[C@H](NC(=O)c3c(F)cccc3F)C(=O)O)cc2)c(OC)c1,inactive,
OC[C@H]1O[C@@H](Oc2ccccc2)[C@H](O)[C@@H](O)[C@@H]1O,inactive,
CC(C)C(=O)OC[C@H]1O[C@H](O[C@H]2O[C@H](CO)[C@@H](O)[C@H](O)[C@H]2O)[C@H](O)[C@@H](O)[C@@H]1O,inactive [at 17.4 µM],
CC(=O)O[C@@H]1[C@@H](CO)O[C@@](CO)(O[C@H]2O[C@H](COC(=O)/C=C/c3ccccc3)[C@@H](O)[C@H](O)[C@H]2O)[C@H]1O,inactive [at 17.4 µM],
CC/C=C\CCO[C@@H]1O[C@H](CO[C@@H]2OC[C@H](O)[C@H](O)[C@H]2O)[C@@H](O)[C@H](O)[C@H]1O,inactive,

Structure (SMILES),outcome,Potency
COc1ccc(C2(O)c3ccccc3NC(=O)C2O)cc1 (stereo not given),inactive,
COc1ccc(/C=C\C(=O)O)c(O[C@@H]2O[C@H](CO)[C@@H](O)[C@H](O)[C@H]2O)c1,inactive,
CC1CC(O)/C=C/C(O)C(O)CC(=O)Cc2c(Cl)c(O)cc(O)c2C(=O)O1 (stereo not given),inactive,
Cc1ccc(Cc2c(C)nc3nc(SCC(=O)NCCN4CCNCC4)nn3c2C)cc1,inactive,
COC(=O)CCc1cc2ccoc2c(OC)c1O[C@@H]1O[C@H](CO)[C@@H](O)[C@H](O)[C@H]1O,inactive [at 17.4 µM],
C=C1C(=O)OC2C1C(O)CC1(C)C(O)CCC(C=O)C21 (stereo not given),inactive,
C=C1[C@@H]2CC[C@@H]3[C@@](CCC4C(C(=O)O)(C(=O)O)C[C@@H](O[C@@H]5O[C@H](CO)[C@@H](O)[C@H](O)[C@H]5OC(=O)CC(C)C)C[C@]43C)(C2)[C@H]1O (stereo not given in full),inactive [at 17.4 µM],
O=C(O)c1cn(C2CC2)c2cc(N3C[C@@H]4C[C@H]3CN4)c(F)cc2c1=O,inactive,
CC(C(O)/C=C/C(C)(C)O)C1CCC2(C)C3C(=O)C=C4C(CCC(O)C4(C)C)C3(C)CCC12C (stereo not given),inactive [at 17.4 µM],
CCCCNc1ncc2c(-c3ccc(F)cc3)nn(CC3CCC(N)CC3)c2n1 (stereo not given),,2 µM (active)
CCC[C@@H]1O[C@@H]2C[C@H]3[C@@H]4CCC5=CC(=O)C=C[C@]5(C)[C@H]4[C@@H](O)C[C@]3(C)[C@]2(C(=O)CO)O1,inactive,
CC(=O)c1cc2c(cc1O)OC(C)(C)C=C2,inactive,
CC1=C(C(=O)O)/C(=C\CO[C@@H]2O[C@H](CO)[C@@H](O)[C@H](O)[C@H]2O)C(OC(=O)/C=C\c2ccc(O)cc2)C1 (stereo not given in full),inactive [at 17.4 µM],
O=C(O)c1cc(-c2c(-c3ccccc3)nn3ccccc23)n[nH]c1=O,inactive,
COC(=O)C1=CO[C@@H](O[C@@H]2O[C@H](CO)[C@@H](O)[C@H](O)[C@H]2O)C2C1C(=O)C[C@H]2C (stereo not given in full),inactive,
COc1c2cc(c(O)c1OC)-c1cc(ccc1O)CCC(O)CCCC2 (stereo not given),inactive,
Nc1nc2c(ncn2[C@@H]2O[C@@H]3COP(=O)(O)O[C@H]3[C@H]2O)c(=O)[nH]1,inactive,
COC(=O)C1=CO[C@@H](O[C@@H]2O[C@H](CO[C@@H]3O[C@H](COC(=O)/C=C/c4cc(OC)c(O)c(OC)c4)[C@@H](O)[C@H](O)[C@H]3O)[C@@H](O)[C@H](O)[C@H]2O)[C@@H]2C(CO)=CC[C@H]12,inactive [at 17.4 µM],
CC(=O)O[C@H]1[C@@H](O)[C@H](O[C@H]2[C@@H]3C=CO[C@@H](O[C@H]4O[C@@H](CO)[C@H](O)[C@@H](O)[C@@H]4O)[C@@H]3[C@@]3(CO)O[C@@H]23)O[C@@H](C)[C@@H]1OC(=O)/C=C/c1ccccc1,inactive [at 17.4 µM],
CS(=O)(=O)c1ccc([C@H](CC2CCCC2)C(=O)Nc2nccs2)cc1,inactive,
